According to PubChem BioAssay AID1508600 (Functional Genomics Laboratory (NCATS/FGL), 2020):
Screen size: about 53,000 sequences; about 3,700 (7%) were called active.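 The calls were made as follows: active = gene knockdowns whose robust z-score for IL-1 alpha signal is at least 2 or at most -2, so actives lie on both sides; inactive = the rest.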 This excerpt belongs to a sample that is enriched for actives.

Assay: Components of the Cytosolic LPS Sensing Pathway: Gene Identification via Genome-wide siRNA Screen;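 also: robust z of the log signal after scaling to non-targeting control siRNA wells of the plate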
Settings: RAW264.7 macrophages, IL-1a HTRF, actives lie on both sides, screened at 100 nM (by protocol), cells primed 5 h with Pam3CSK4 first
Method in brief: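 RAW264.7 mouse macrophages reverse-transfected with single siRNAs (100 nM final) for 48h, primed with Pam3CSK4 for 5 hours, then transfected with LipidA for 24 hour. Supernatant IL-1a read by HTRF; values normalized to negative-control median, log-transformed robust z-scores.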

Sequence	z-score
GGAAAUCAAGCUGAAGUUATT against Eqtn	0.231 (inactive)
GCCAAAUACUUUUUUACCCTT against Slc38a2	0.682 (inactive)
CCUCUAGACCGAAUGAAAATT against Zfyve16	0.472 (inactive)
GCUCUGUUACUAUUUGAAUTT against Cts6	0.137 (inactive)
GGAUGGAGAUUAUGAAGAGTT against Pcsk9	-0.248 (inactive)
GGCUUAUUAUCAGGAAAUGTT against Plcz1	-1.32 (inactive)
CCUUAUAACUCUUACGUUUTT against Naa50	-0.169 (inactive)
GGAGGAAUACAAAUUCAAGTT against Vamp5	1.37 (inactive)
GGUGAUCCUUCUUUUUUACTT against Sgo1	-2.01 (active)
GGAUAUUCAAAUGGGUGCCTT against Bcl7b	0.538 (inactive)
GGGCUAAGGCGAAAAGACUTT against Msx2	3.24 (active)
GGUGAUUUAGUUGUGUAAATT against Calcr	0.294 (inactive)
GCCAGGUGGAACCAAGUAUTT against Zcchc17	-1.67 (inactive)
GCUUGGAAGGGACUUCAAUTT against Trp73	2.97 (active)
GGGUCACAGAGGUUACCCATT against Col2a1	1.25 (inactive)
GCAUCUCAAGGAUCUUCGGTT against Syngr4	-0.0821 (inactive)
GGCCUAUCUUCUUUACAUATT against Ctbs	0.348 (inactive)
GGUCUCAGUUGGAAUUAUUTT against Pds5a	-0.806 (inactive)
GGACUUUCUAAGGGUAAAATT against Luzp1	-0.0646 (inactive)
GCUUGUUGGUGGUCUCCUGTT against Spink7	-2.28 (active)
GGCAACUUGGGAGUUUCACTT against Kcnab1	1.41 (inactive)
CGCAAUGUAUGAUUCAAUGTT against Mogat1	1.76 (inactive)
GCCAAAUGGUGUCAAUAUUTT against Rab33a	0.277 (inactive)

Sequence	z-score
GGUUCCAUAGCAGACAAAATT against Mrpl24	0.513 (inactive)
GGAAAUGGUAAUUUUCAGUTT against Slc25a36	-0.242 (inactive)
GGAGAGUAAAUACCGACAGTT against Homer2	-0.133 (inactive)
GGAAGAAGAAGGUGUAACCTT against Defb39	0.567 (inactive)
GGAGCUUUCAGCUAAGACATT against Rassf4	0.671 (inactive)
CGAAUGAAAGAAUACCGUGTT against Dnajc6	0.0901 (inactive)
GCUUCUGUAAAUCCCAUAUTT against Olfr26	-0.0814 (inactive)
GGAAUGAUUUUUGUUUGCUTT against Sf3b3	-1.6 (inactive)
GGAACUUACAUGAAUUCCATT against Slco1a4	-0.229 (inactive)
GGCUAUGCAGAUGGUACCUTT against Vil1	0.871 (inactive)
GGGUGUCAACCCUUUAGAUTT against C130026I21Rik	0.685 (inactive)
CCACCUGUGCUACCACUUATT against Rexo4	-2.34 (active)
GGAUCUGAUCCAGACUUCUTT against Ndrg1	2.05 (active)
GGUUACCUAGAAGUGGACUTT against Igsf6	0.201 (inactive)
GCUAACAUUGUAAAUGCACTT against Dmrta1	0.467 (inactive)
GGAUCAUUGACAGUGAAUATT against Blk	-1.35 (inactive)
CGUAUCAACAUCUCAGAAGTT against Pcbp2	-0.632 (inactive)
CCAAAGGUGACCACAGAUUTT against Zfp444	1.13 (inactive)
GGUAGAGAUGUACAUUUGGTT against Chrdl2	-1.72 (inactive)
GACAUACAAUCUCCUACAUTT against Olfr478	0.818 (inactive)
GGCAUCUUAUUUCUUGUUATT against Tbkbp1	-0.56 (inactive)
GCUUAAGCAGUGAUAAUAATT against B230317F23Rik	-1.65 (inactive)
GCAAGCUAGAGAAAAUCAGTT against Serpinb3b	-0.231 (inactive)

Sequence	z-score
GGAGCUAGCUAGAACAAGUTT against Slmap	1.58 (inactive)
GCCUAAGUUCUAGCAAAAUTT against Spata31d1d	0.514 (inactive)
GGUGAAGCUGAAGAAGUACTT against Chst12	0.975 (inactive)
CCCUAGACUUGAGAGUUUUTT against Eif2s1	1.29 (inactive)
CCUUAGGAUCGUCUUAUUATT against Zic2	0.619 (inactive)
GGAUCACUCUAAUUCAGAUTT against Fcamr	1.93 (inactive)
GCGGUUUUGUGUCAGGGACTT against 4833408A19Rik	-0.682 (inactive)
GGUUCUUUGGAAUGCUUUUTT against Myl12a	2.76 (active)
CCAGAAACGAUGCAUUCAUTT against Olfr124	2 (active)
GGAGCUGAUAGGACUGAUGTT against Snap47	2.16 (active)
GGACUCAGAAGAAAUGGACTT against Osbpl6	0.109 (inactive)
GGUUUAACUAGAAUUUGGUTT against Cyp2ab1	1.75 (inactive)
GGUUGGCUUGGAAAUGGGATT against Nanos2	1.7 (inactive)
GGAGAAAGUUUUGGAAAAATT against Slc24a5	-0.622 (inactive)
GGACUCCUCAUGCUGAAGATT against Cdh13	1.97 (inactive)
GGCAAAGUUUGGGAUUACATT against Ntng1	1.17 (inactive)
GGAACAGUUACUUGAGAGUTT against Zfp786	0.759 (inactive)
GGUACAUGAAGAAAAGUAATT against Lrrc19	-0.243 (inactive)
CGCCAAUAUGGCCAUUGACTT against Ikzf2	-0.304 (inactive)
GCAGGUCUUACCAGAUCGATT against Thap3	-0.765 (inactive)
GGAGGAUGGUGCCAACAUUTT against Psmc3	-2.02 (active)
GGAGAAUAUGUCGUCAUGATT against Gabra3	-1.09 (inactive)
